Screening data (PubChem)
ssDAF-12 act: S. stercoralis DAF-12 nuclear receptor activators, primary screen, cell-based, luminescence, HEK293, GRIP1 co-expression, lit1-tk-luc. Nuclear hormone receptor DAF-12 (Strongyloides stercoralis). HEK293 ssDAF-12/GRIP1 lit1-tk-luc reporter; % of 3 µM dafachronic acid response. activation, % at 6.8 µM. actives 1% (n = 370,000);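 active = activation above the mean over all tested compounds plus 3 SD, cut at about 0.9% in these data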;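 note: 0% = DMSO-only wells and 100% = 3 µM delta7-dafachronic acid wells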
DAX1 inh-1: DAX1 (NR0B1) inhibitors on StAR promoter, primary screen, cell-based, luminescence, SF-1 (NR5A1), full-length DAX-1 | HEK293T StAR-luciferase reporter, SF-1/DAX-1 repression relief | inhibition, % at 6.8 µM | actives 1.1% (n = 370,000) | AID 652010, 2013;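 active = inhibition above the mean over all tested compounds plus 3 SD, cut at about 3.6% in these data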;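 note: 0% = DAX-1 cells with DMSO and 100% = cells lacking DAX-1 with DMSO; higher inhibition means more luminescence from relief of DAX-1 repression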
AHR activator: AHR activators, primary screen, cell-based, luminescence, luciferase reporter, human. AHR-responsive luciferase reporter cells. activation, % at 5 µM. actives 2.5% (n = 320,000). AID 2796, 2010; in the data active = activation above about 47%;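 note: 0% = vehicle wells and 100% = reference agonist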
hgDAF-12 ag: H. glycines DAF-12 receptor agonists, primary screen, cell-based, luminescence, HEK293, GAL4 fusion, UAS-luciferase; HEK293 GAL4-hgDAF12 UAS-luciferase reporter, agonist luminescence; normalized to butyrate control; activation, % at 6.8 µM; Nuclear hormone receptor DAF-12 (Heterodera glycines), GAL4 fusion; actives 1.8% (n = 370,000);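 active = activation above a cutoff set at the mean of all screened compounds plus 3 SD, cut at about 10% in these data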;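 note: 0% = DMSO wells and 100% = sodium butyrate wells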
DAX1 inh-2: DAX1 (NR0B1) inhibitors, primary screen, cell-based, HEK293, Gal4-DAX1, luciferase luminescence; HEK293 Gal4-DAX1 luciferase reporter; inhibition, % at 6.75 µM; actives 0.99% (n = 340,000);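 active = inhibition above the mean over all tested compounds plus 3 SD, cut at about 4.2% in these data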;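 note: 0% = DAX1-transfected cells with DMSO and 100% = empty-vector control cells with DMSO; inhibition shows as a rise in luminescence from relieved DAX1 repression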
Target sequence (P51843 207-470 limits assumed): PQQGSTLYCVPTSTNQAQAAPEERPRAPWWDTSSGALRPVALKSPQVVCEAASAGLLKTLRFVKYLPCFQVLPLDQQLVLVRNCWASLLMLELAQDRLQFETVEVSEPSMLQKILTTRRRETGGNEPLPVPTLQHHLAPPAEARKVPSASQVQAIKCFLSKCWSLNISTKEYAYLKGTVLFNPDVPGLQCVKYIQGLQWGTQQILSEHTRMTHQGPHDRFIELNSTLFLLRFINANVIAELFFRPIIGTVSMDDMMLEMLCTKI
hcDAF-12 act: H. contortus DAF-12 nuclear receptor activators, primary screen, cell-based, luminescence, HEK293, lit1-tk-luc reporter; HEK293 hcDAF-12 lit1-tk-luc reporter; 0% DMSO, 100% Δ7-dafachronic acid; activation, % at 6.8 µM; actives 1.4% (n = 370,000); AID 652067, 2013;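 active = activation above the mean of all tested compounds plus 3 SD, cut at about 5.5% in these data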;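 note: 100% = response to 3 µM Δ7-dafachronic acid high control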
* hit, by the source's call; . = no result given. Rows were chosen to be rich in hits. Some 5.7% of all compounds tested hit in one or more screens of this group.

SMILES	ssDAF-12 act	DAX1 inh-1	AHR activator	hgDAF-12 ag	DAX1 inh-2	hcDAF-12 act
COc1ccccc1/C=N/NC(=O)C1=NNC(c2ccccc2)(c2ccccc2)C1	.	.	11	.	.	.
COc1nc(Nc2ccc([N+](=O)[O-])cc2)nc(NC2CCCCC2)n1	-1	0	1	0	0	-3
COc1cc(C(=O)Nc2c(C(=O)O)[nH]c3ccc(C)cc23)cc(OC)c1OC	0	0	.	5	2	6.1*
CCOC(=O)C1CCCN1C(=O)C1(NC(C)=O)CCCC1 (configuration not stated)	-1	0	.	12*	2	-1
O=C(CSc1nc2ccccc2c(=O)n1-c1ccccc1)N1CCc2ccccc2C1	1.0*	-1	0	0	-1	2
CCCn1c(SCc2ccc(Cl)cc2)nc2c1c(=O)[nH]c(=O)n2C	-1	0	-4	-2	0	-3
CCOc1cc2[nH]c(=S)n(CCC(=O)NCc3ccc(OC)cc3)c(=O)c2cc1OCC	-1	0	-1	2	0	0
COc1ccc2[nH]c(=O)c(CNc3ccccc3OC)cc2c1	-1	0	24	-1	4.5*	3
CN(C)c1ccc(NC(=O)c2cccc(C(=O)Nc3ccc(N(C)C)cc3)n2)cc1	-1	0	68*	7	-3	-1
Cc1c(C(=O)N2CCC2)oc2ccc(Br)cc12	-1	1	-1	4	0	-1
c1ccc(CN2CCOCC2)cc1	-1	0	-1	0	0	1
O=C(COc1ccccc1)Nc1nc(-c2cccnc2)cs1	0	2	55*	-2	1	0
COc1ccc(C)cc1NC(=O)CSc1nnc(-c2cc3cccc(OC)c3o2)n1N	-1	0	10	0	2	-1
Cc1ccc(OCc2nnc(SCC(=O)Nc3ccc(N4CCOCC4)cc3)o2)cc1	-1	-1	3	2	0	-2
Cc1ccc(C(=O)Nc2cc(C(F)(F)F)ccc2-n2cncn2)o1	-1	-1	35	-3	1	0
COc1cc(OC)c(C(=O)Nc2cc(Cl)ccc2-n2cncn2)cc1OC	-1	-1	59*	2	-1	3
Cc1ccc(/C(N)=N/OC(=O)c2ccc(Cl)cc2Cl)cc1	-1	0	32	-3	4.7*	2
CCOC(=O)C(Cc1ccccc1)NC(=O)CCc1c(C)nc2ncnn2c1C (configuration not stated)	-1	0	-1	1	0	5.7*
O=c1[nH]c(Nc2nc3ccccc3o2)nc2c1CCCC2	-1	4	55*	8	2	2
O=C(O)CSc1nnc(-c2ccc(S(=O)(=O)N3CCCC3)cc2)n1Cc1ccco1	-1	0	-1	1	1	-2
COc1ccccc1NC(=O)CNC(=O)c1ccccc1	-1	0	7	0	0	-1
c1ccc2nc3c(nc2c1)CCCC3	-1	0	4	0	0	-1
CCN(CC)CCCN=C(C)C1=C(O)c2ccccc2C1=O	-1	0	-1	1	.	1
Cc1ncsc1CCSc1nc2ccccc2c(=O)n1C	-1	-2	96*	0	-1	-3
CCn1cc([N+](=O)[O-])c(C(=O)NCc2ccc3c(c2)OCO3)n1	-1	0	5	0	4.9*	1
SMILES	ssDAF-12 act	DAX1 inh-1	AHR activator	hgDAF-12 ag	DAX1 inh-2	hcDAF-12 act
O=C(CSc1nc2c(cnn2-c2ccccc2)c(=O)[nH]1)NC1CCS(=O)(=O)C1 (configuration not stated)	-1	1	0	-1	5.7*	-1
COc1ccc(OC)c(S(=O)(=O)N2CCCC(c3noc(-c4ccc(C)cc4)n3)C2)c1 (configuration not stated)	-2	-1	.	0	.	-2
Cn1c2c(c(=O)n(C)c1=O)NC1(N2)C(=O)Nc2ccccc21 (configuration not stated)	0.9*	0	38	4	0	5
O=c1cc(-c2ccccc2)[nH]c2ccc(F)cc12	-1	1	58*	1	1	0
O=C(Nc1cccc(Cl)c1)Nc1cccc(C(=O)O)c1	1	1	-5	10	.	1
Cn1c(-c2ncc(F)cc2F)cc2onc(-c3c(F)cccc3Cl)c2c1=O	1.3*	1	50*	10	6.4*	9.3*
CC(C)OC(=O)CSc1nnc(-c2ccc(C(C)(C)C)cc2)n1N	-1	1	3	3	5.0*	0
Cc1nc2c(-c3ccc(F)cc3)cnn2c(N)c1-c1ccc(F)cc1	-2	0	0	-4	4.3*	-1
O=C(Cc1cccs1)N(CC1CCCO1)C1(C(=O)NC2CCCC2)CCCCC1 (configuration not stated)	-2	-1	0	2	0	-1
O=c1c2ccccc2oc2ccc(NCCCn3ccnc3)cc12	1.8*	4.0*	-9	11*	1	5
CCOC(=O)C1=C(O)C(=O)N(c2ccccc2)C1c1cccc([N+](=O)[O-])c1 (configuration not stated)	-1	1	5	1	2	0
O=C(O)c1[nH]c2ccccc2c1NS(=O)(=O)c1ccc(F)cc1	1	0	18	5	1	5
COC(=O)c1sc(NC(=O)CSc2nnc(Cn3nnc4ccccc43)n2C)nc1C	1.1*	0	-1	1	0	1
CC(CCc1ccccc1)NC(=O)CN(C)Cc1ccccc1F (configuration not stated)	-1	-1	6	0	-1	0
CCC(=O)N(C)CCc1cc2c(c(OC)c1/C=N/NC(=O)c1ccncc1)OCO2	-1	0	0	2	4.2*	0
C=CCSc1nnc(-c2cc3c(s2)-c2ccccc2CC3)o1	1	1	66*	2	-1	5
COC(CNC(=O)c1ccc2nc3ccccc3c(=O)n2c1)OC	-1	0	6	4	0	5.7*
CC(=O)NC(CC(=O)OCC(=O)c1cc(C)ccc1C)c1ccccc1 (configuration not stated)	-1	4.3*	2	-1	0	0
CN(C)S(=O)(=O)c1cccc(C(=O)NCCc2ccccc2)c1	0	3.8*	7	9	2	6.0*
